SMILES strings stand for the structures. The campaign covered roughly 39,000 compounds. About 3,300 (8.5%) were called active. The sample holds actives, similar compounds and a random draw of the others, so the mix is not that of the screen.

For the experiment, the system named is HepG2. As to the kind of experiment: cytotoxicity call (relative viability < 0.9). The conditions noted are these: 10 µM.
As to `COc1ccc(CN(C)C[C@H]2OCCCC[C@@H](C)Oc3ccc(NC(=O)NC4CCCCC4)cc3C(=O)N([C@@H](C)CO)C[C@H]2C)cc1`, the cytotoxicity call was “inactive”.

As for `O=C(CN1CCOCC1)N[C@H]1CC[C@H](CCn2cc(C3CC3)nn2)O[C@@H]1CO`, the cytotoxicity call is “inactive”.

For `C[C@@H]1O[C@@H](O[C@H]2[C@H](Oc3cc(O)c(C(=O)CCc4ccc(O)cc4)c(O)c3)O[C@H](CO)[C@@H](O)[C@@H]2O)[C@H](O)[C@H](O)[C@H]1O`, the cytotoxicity call is “inactive”.

On to `C[C@@H]1CN([C@H](C)CO)C(=O)c2cccc(NS(C)(=O)=O)c2O[C@@H]1CN(C)C(=O)Nc1ccc2c(c1)OCO2`, for which the cytotoxicity call is “inactive”.

`C[C@H](CO)N1C[C@H](C)[C@@H](CN(C)Cc2ccc(-c3ccccc3)cc2)Oc2ccc(NS(=O)(=O)c3ccc(F)cc3)cc2C1=O`: the cytotoxicity call is “active”.

Turning to `COCCOC(=O)N1C(=O)[C@@]2(c3cc(C#Cc4ccc(OC)cc4)ccc31)[C@H](c1ccc(O)cc1)N1[C@H](c3ccccc3)[C@H](c3ccccc3)OC(=O)[C@H]1[C@@H]2C(=O)N1CCCCCCC1`, the cytotoxicity call is “active”.

Turning to `COc1ccccc1-c1ccc2c(c1)O[C@@H](CN(C)S(=O)(=O)c1ccccc1)[C@@H](C)CN([C@@H](C)CO)S2(=O)=O`, the cytotoxicity call is “inactive”.

For the molecule `CC(C)(C)OC(=O)C[C@H]1C/C=C/CC[C@H](Cc2ccc(F)cc2)C(=O)O[C@H](c2ccccc2)CNC1=O`, the cytotoxicity call is “inactive”.

For the molecule `C[C@@H]1CCCCO[C@H](CN(C)CC2CC2)[C@H](C)CN([C@@H](C)CO)C(=O)c2cc(NC(=O)Nc3cccc4ccccc34)ccc2O1`, the cytotoxicity call was “inactive”.

Regarding `C[C@@H]1CN([C@H](C)CO)S(=O)(=O)c2ccc(C#Cc3ccc(F)cc3)cc2O[C@H]1CN(C)S(=O)(=O)c1ccc(F)cc1`, the cytotoxicity call was “inactive”.

Take `C[C@@H]1CN([C@@H](C)CO)C(=O)Cc2cc(NC(=O)Nc3ccccc3)ccc2O[C@H]1CN(C)Cc1ccc(Oc2ccccc2)cc1`: the cytotoxicity call was “inactive”.

As for `C[C@@H]1CN([C@@H](C)CO)C(=O)c2cc(NC(=O)CCC(F)(F)F)ccc2O[C@@H](C)CCCCO[C@@H]1CN(C)Cc1ccc(C(=O)O)cc1`, the cytotoxicity call was “inactive”.

For `C[C@@H]1CN([C@@H](C)CO)S(=O)(=O)c2ccc(-c3cccc(C(=O)N(C)C)c3)cc2O[C@@H]1CN(C)C(=O)Cc1ccccn1`, the cytotoxicity call is “inactive”.

Turning to `COc1ccc(C#Cc2ccc3c(c2)[C@]2(C(=O)N3)[C@H](c3ccc(OCCO)cc3)N3[C@H](c4ccccc4)[C@H](c4ccccc4)OC(=O)[C@H]3[C@@H]2C(=O)NC[C@H](O)c2ccccc2)cc1`, the cytotoxicity call was “inactive”.

Consider `COc1ccc(NC(=O)Nc2cccc3c2O[C@H](CN(C)Cc2ccc(Cl)c(Cl)c2)[C@H](C)CN([C@@H](C)CO)C3=O)cc1`, for which the cytotoxicity call was “inactive”.

Regarding `COc1ccc(S(=O)(=O)Nc2cccc3c2O[C@@H](CN(C)C(=O)Nc2cccc4ccccc24)[C@H](C)CN([C@@H](C)CO)C3=O)cc1`, the cytotoxicity call is “active”.

`COc1ccc(NC(=O)Nc2ccc3c(c2)C(=O)N([C@@H](C)CO)C[C@@H](C)[C@@H](CN(C)Cc2ccc(Cl)c(Cl)c2)OCCCC[C@H](C)O3)cc1`: the cytotoxicity call is “inactive”.

Turning to `C[C@@H]1CCCCO[C@@H](CN(C)C(=O)CCC(F)(F)F)[C@H](C)CN([C@H](C)CO)C(=O)c2cc(NC(=O)NC3CCCCC3)ccc2O1`, the cytotoxicity call was “inactive”.

In the case of `Cc1ccc(S(=O)(=O)Nc2ccc3c(c2)C(=O)N([C@@H](C)CO)C[C@H](C)[C@@H](CN(C)C(=O)Nc2ccc4c(c2)OCO4)OCCCC[C@@H](C)O3)cc1`, the cytotoxicity call was “inactive”.

For the molecule `CCCOc1ccc2nc(NC(=O)OC)[nH]c2c1`, the cytotoxicity call was “active”.

For the molecule `C[C@H](CO)N1C[C@H](C)[C@@H](CN(C)S(=O)(=O)c2ccc(F)cc2)Oc2ccc(NS(C)(=O)=O)cc2C1=O`, the cytotoxicity call was “inactive”.

For `CCCCCCCCCCCCCCCCCCCC(=O)N[C@H]1CC[C@@]2(C)[C@@H](C1)C[C@@H](O)[C@@H]1[C@@H]2C[C@H](O)[C@]2(C)[C@@H]([C@H](C)CCC(=O)O)CC[C@@H]12`, the cytotoxicity call is “inactive”.

For `Cc1ccc(S(=O)(=O)Nc2ccc3c(c2)C(=O)N([C@@H](C)CO)C[C@@H](C)[C@@H](CN(C)C(=O)Nc2ccccc2)OCCCC[C@@H](C)O3)cc1`, the cytotoxicity call was “inactive”.

On to `C[C@H]1CN([C@@H](C)CO)C(=O)Cc2cc(NS(C)(=O)=O)ccc2O[C@@H]1CN(C)S(=O)(=O)c1ccccc1`, for which the cytotoxicity call was “inactive”.

Consider `Cc1ccc(S(=O)(=O)Nc2ccc3c(c2)C(=O)N([C@@H](C)CO)C[C@H](C)[C@H](CN(C)Cc2ccc(C(F)(F)F)cc2)O3)cc1`, for which the cytotoxicity call was “inactive”.

In the case of `O=C(C[C@@H]1CC[C@H]2[C@@H](COC[C@@H](O)CN2S(=O)(=O)c2ccc(Cl)cc2)O1)N[C@@H]1CCN(Cc2ccccc2)C1`, the cytotoxicity call is “inactive”.

In the case of `Cc1ccc(S(=O)(=O)Nc2ccc3c(c2)CC(=O)N([C@@H](C)CO)C[C@@H](C)[C@H](CN(C)Cc2ccc(Oc4ccccc4)cc2)O3)cc1`, the cytotoxicity call was “inactive”.

For the molecule `C[C@@H]1CCCCO[C@H](CN(C)Cc2ccc3c(c2)OCO3)[C@@H](C)CN([C@@H](C)CO)C(=O)c2cc(NC(=O)C3CCCCC3)ccc2O1`, the cytotoxicity call was “inactive”.

Take `C=C1COC(=O)[C@@H]2[C@@H](CO)[C@@H](O)C[C@H]12`: the cytotoxicity call is “inactive”.

Turning to `COc1ccc(S(=O)(=O)N(C)C[C@@H]2OCCCC[C@H](C)Oc3ccc(NC(=O)NC4CCCCC4)cc3C(=O)N([C@@H](C)CO)C[C@H]2C)cc1`, the cytotoxicity call is “inactive”.

For the molecule `C[C@@H]1CN([C@@H](C)CO)C(=O)c2cc(NC(=O)Nc3cccc4ccccc34)ccc2O[C@@H](C)CCCCO[C@@H]1CN(C)Cc1ccc2c(c1)OCO2`, the cytotoxicity call is “inactive”.

As for `C[C@@H]1CCCCO[C@H](CN(C)C(=O)Nc2ccc(C(F)(F)F)cc2)[C@@H](C)CN([C@H](C)CO)C(=O)c2cc(N(C)C)ccc2O1`, the cytotoxicity call was “inactive”.

Regarding `C[C@@H]1CN([C@@H](C)CO)C(=O)Cc2cc(NS(=O)(=O)c3ccccc3)ccc2O[C@H]1CN(C)Cc1ccc(Cl)c(Cl)c1`, the cytotoxicity call was “active”.

On to `Cc1noc(C)c1NC(=O)N(C)C[C@H]1Oc2ccc(NC(=O)Nc3ccc(C(F)(F)F)cc3)cc2CC(=O)N([C@@H](C)CO)C[C@@H]1C`, for which the cytotoxicity call was “inactive”.

As to `CCCNC(=O)N[C@@H]1CC[C@H](CC(=O)N2CCN(C)CC2)O[C@H]1CO`, the cytotoxicity call was “inactive”.

Turning to `Cc1noc(C)c1NC(=O)Nc1ccc2c(c1)C(=O)N([C@H](C)CO)C[C@@H](C)[C@H](CN(C)C(=O)C1CCCCC1)OCCCC[C@@H](C)O2`, the cytotoxicity call was “inactive”.

As for `Cc1noc(C)c1NC(=O)Nc1ccc2c(c1)CC(=O)N([C@H](C)CO)C[C@@H](C)[C@@H](CN(C)Cc1ccc(C(=O)Nc3ccccc3N)cc1)O2`, the cytotoxicity call was “inactive”.

With `Cc1noc(C)c1NC(=O)Nc1ccc2c(c1)C(=O)N([C@H](C)CO)C[C@@H](C)[C@H](CN(C)Cc1ccccc1)OCCCC[C@@H](C)O2`, the cytotoxicity call was “inactive”.

In the case of `N=C(NO)C(=O)Nc1ccccc1`, the cytotoxicity call is “inactive”.

On to `C[C@H](CO)N1C[C@H](C)[C@H](CN(C)S(=O)(=O)c2ccccc2)OCCCC[C@H](C)Oc2ccc(NC(=O)NC3CCCCC3)cc2C1=O`, for which the cytotoxicity call was “active”.

On to `C[C@@H]1CN([C@@H](C)CO)S(=O)(=O)c2ccc(C#Cc3ccncc3)cc2O[C@@H]1CN(C)C(=O)c1ccncc1`, for which the cytotoxicity call was “inactive”.

For `C[C@@H]1CCCCO[C@@H](CN(C)Cc2ccc(Cl)c(Cl)c2)[C@H](C)CN([C@@H](C)CO)C(=O)c2cc(NC(=O)Cc3ccccc3)ccc2O1`, the cytotoxicity call was “active”.

`C[C@H]1CN([C@@H](C)CO)C(=O)c2cccc(NS(=O)(=O)c3cccs3)c2O[C@@H]1CN(C)CC1CC1`: the cytotoxicity call was “inactive”.

The values above are taken from the antibiotic and cytotoxicity screens of Wong et al. (2023).
